NS1 function inh: qHTS Assay for Inhibitors of Influenza NS1 Protein Function; Potency, µM (highest dose often 46.1 µM), for the others: at the highest dose activity, positive = more growth; AID 2326, 2010; 270,000 tested, 0.4% active; calls by dose curve; note: potency is the fitted concentration of half-maximal effect; actives are rising curves; nearly all actives have a fitted effect of over 50% in size
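Read-out: OD600 growth recovery of NS1-expressing budding yeast. Cells grown overnight at 30C in -URA glucose medium, washed, resuspended and diluted 1:100 in 2% galactose assay medium, pH 6.0. Same strain lacking NS1 served as positive control.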
Pf growth 96h: Primary qHTS for delayed death inhibitors of the malarial parasite plastid, 96 hour incubation | 320,000 tested, 6.9% active | AID 504834, 2011 | P. falciparum luciferase reporter growth, 96 h | Potency, µM (titrated, usually from 28.7 µM), for inactives: top-dose activity change, negative = inhibition, actives largely listed as inhibitors; note: potency is the fitted concentration of half-maximal effect; % is set by controls: 0 for no effect and ±100 for the full control effect
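Plates of compound plus infected erythrocytes (2% hematocrit, 0.05% parasitemia final) incubate 96 hours, 37 C, 5% CO2. Detection reagent added; reduced luminescence from the parasites' luciferase reporter flags inhibition.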
FBPA Giardia inh: qHTS Assay for Inhibitors of Fructose-1,6-bisphosphate Aldolase from Giardia Lamblia; purified Giardia FBPA; Potency, µM (titrated, usually from 59.6 µM), without a hit: at the highest dose activity, negative = inhibition, actives largely listed as inhibitors; 290,000 tested, 0.71% active; AID 2451, 2010; note: potency is the fitted concentration of half-maximal effect; % is set by controls: 0 for no effect and ±100 for the full control effect; nearly all actives have a fitted effect of over 55% in size
Target sequence (A8B2U2 whole entry, looked up): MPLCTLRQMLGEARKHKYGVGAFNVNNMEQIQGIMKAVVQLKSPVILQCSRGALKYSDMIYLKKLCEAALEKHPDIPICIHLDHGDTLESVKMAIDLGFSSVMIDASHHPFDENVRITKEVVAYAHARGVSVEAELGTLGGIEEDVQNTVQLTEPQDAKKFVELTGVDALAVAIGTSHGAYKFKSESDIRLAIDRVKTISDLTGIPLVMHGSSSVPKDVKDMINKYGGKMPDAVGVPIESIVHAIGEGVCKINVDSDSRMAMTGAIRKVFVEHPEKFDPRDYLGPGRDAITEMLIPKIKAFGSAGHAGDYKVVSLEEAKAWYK
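40 nM FBPA preincubated 10 min at RT with compound (up to 57.5 uM final), then substrate plus GAPDH/TPI/NAD/arsenate coupling and diaphorase/resazurin added. Fluorescence read after 20 min at RT, 525/598 nm.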
Pf growth 48h: Primary qHTS for delayed death inhibitors of the malarial parasite plastid, 48 hour incubation. P. falciparum luciferase growth in erythrocytes, 48 h. Potency, µM (series often up to 28.7 µM), without a hit: at the top dose activity change, negative = inhibition, actives largely listed as inhibitors. 310,000 tested, 5.9% active. AID 504832, 2011; note: potency is the fitted concentration of half-maximal effect; % is set by controls: 0 for no effect and ±100 for the full control effect
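In quantitative HTS format, infected erythrocytes bearing luciferase-reporter parasites were treated for a single generation at 37 C. Luminescence after adding detection reagent served as the growth measure.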
Shiga toxin inh: A qHTS for Small Molecule Inhibitors of Shiga Toxin; AID 2315, 2010; Vero cells, Shiga toxin protein synthesis inhibition reporter; 290,000 tested, 9.2% active; inhibition, % at 38.7 µM; in the data active = inhibition mostly above about 28%, no sharp cut-off; inactive = mostly below about 43%; note: 0% is about no effect
CHX counter: Cycloheximide Counterscreen for Small Molecule Inhibitors of Shiga Toxin; cell reporter, cycloheximide protein synthesis inhibition counterscreen; max response, %; 300,000 tested, 12% active; AID 2314, 2010; in the data active = max response mostly above about 13%, no sharp cut-off; inactive = mostly below about 14%; note: read at 38.3 µM for the half of the compounds with a filed dose; 0% is about no effect
The depositor's hits bear a star; ? = inconclusive; · = no result given; [ ] = dose if it differs, or a comment. Sampled rows, rich in hits. Any-hit rate of the full collection: about 21%. Unless noted, calls come from the whole dose curve; as a rule, active = well fitted curve in the direction sought with a large enough effect; inconclusive = small, poorly fitted or top-dose-only effect, or another doubt; inactive = no such curve, though single readings can be large; an effect the other way counts as inactive or inconclusive.

SMILES	NS1 function inh	Pf growth 96h	FBPA Giardia inh	Pf growth 48h	Shiga toxin inh	CHX counter
Cc1ccc(CN2CCN(C3CCCC3)C(CCO)C2)s1 (stereo not given)	6%	-3%	9%	24%	-3	-1
COc1ccccc1P(=O)(Cc1ccccc1[N+](=O)[O-])c1ccccc1 (stereo not given)	8%	?	3%	-25%	-5	-3
Cc1cc(C)cc(OCC(=O)OCc2nnc(-c3ccccc3)o2)c1	·	0%	-1%	3%	24	1
C/C(=N\NC(=S)Nc1ccc(F)cc1)C1CC1	1%	12µM*	-24%	?	21	29*
COc1ccc(C(=O)C[n+]2ccc3c(c2)nc(-c2ccc(OC)cc2OC)n3C)cc1	-9%	4.1µM*	2%	12µM*	-7	2
Cc1ccc(NC(=O)Cn2cnc3sc(C(=O)NCCN(C)C)c(C)c3c2=O)cc1Cl	1%	12µM*	1%	?	-4	-2
COc1ccc(C2CC(c3ccc4ccccc4c3)=NN2C(=O)CN2CCC(C(N)=O)CC2)cc1 (stereo not given)	·	?	14%	?	79*	57*
CCCCC[C@H](O)/C=C/C=C\CCCCCCCC(=O)O	·	·	1%	·	·	·
COC(=O)C1=C(c2ccc(OC)c(OC)c2)C[C@@H]2CC[C@H]1N2C(=O)NCCc1ccccc1	·	-8%	·	?	·	·
CCCNC(=O)N1[C@H]2CC[C@@H]1C(C(=O)OC)=C(c1cccc(Cl)c1)C2	·	?	·	9%	·	·
Cc1cc(C)n(-c2nnc(C)n2/N=C/c2ccccc2O)n1	0%	·	-10%	7%	-18	-7
COC(=O)[C@H]1[C@H]2C[C@@H]3c4[nH]c5cc(OC)ccc5c4CCN3C[C@H]2C[C@@H](OC(=O)c2cc(OC)c(OC)c(OC)c2)[C@@H]1OC	?	1.7µM*	-17%	1.5µM*	·	·
Cc1cc(C)n(C(=O)COc2ccccc2[N+](=O)[O-])n1	-1%	21%	11%	?	15	11
COc1ccccc1OC(C)C(=O)N1CCc2ccccc21 (stereo not given)	·	-5%	·	10µM*	·	·
CCOc1ccc2[nH]c3c(N4CCC5(CC4)OCCO5)ncnc3c2c1	-5%	12µM*	-15%	?	-7	0
O=S(=O)(Nc1cccc2cn[nH]c12)c1ccc(F)cc1	0%	110%	-9%	11%	-6	-1
Cc1ccc(OC(=O)c2sc3ncn(C)c(=O)c3c2C)cc1	·	?	1%	339%	142*	41*
COc1ccccc1OCC(O)Cn1nc(C)cc1C (stereo not given)	-5%	?	11%	-3%	104*	54*
COc1cccc(C(=O)O/N=C(\N)Cc2ccc(Cl)cc2)c1	-71%	139%	5%	10µM*	19	14
CC(C)(C)c1cc(N)on1	-22%	6%	3%	-14%	10	-1
CCC(=O)N1CCc2cc(S(=O)(=O)CCC(=O)N3CCN(c4ccccc4)CC3)ccc21	-1%	9%	7%	?	-1	5
CN1C2CCC1CC(NC(=O)CSCc1ccc(Cl)cc1Cl)C2 (stereo not given)	-3%	13µM*	0%	?	6	-2
COc1ccc(-n2c(-c3ccco3)n[nH]c2=S)cc1	8%	-9%	2%	-20%	43	-4
Cc1cc2oc(=O)cc(CN3CCN(C/C=C/c4ccccc4)CC3)c2cc1O	-44%	·	-10%	2.9µM*	7	-3
CN(C)CCCN(C(=O)c1ccc2ccccc2c1)c1nc2cc3c(cc2s1)OCO3	-4%	10µM*	-11%	?	-17	-3
SMILES	NS1 function inh	Pf growth 96h	FBPA Giardia inh	Pf growth 48h	Shiga toxin inh	CHX counter
COc1ccc(CCNC(=O)C23CN(Cc4ccccc4)CC2C(c2cccc([N+](=O)[O-])c2)=NO3)cc1 (stereo not given)	2%	?	2%	?	-1	6
Cc1cc(C)n(CC(O)COc2ccccc2[N+](=O)[O-])n1 (stereo not given)	4%	?	-10%	3%	29	28*
O=S(=O)(c1ccc(Cl)cc1)N1CCN(C2CCN(Cc3ccccc3)CC2)CC1	-7%	-25%	8%	·	-3	-1
Cc1ccc(NC(=S)N2CCN(C3CCCCC3)CC2)cc1	-7%	-34%	1%	-33%	-4	-3
CCN1C(=O)[C@H]2[C@H]3[C@H](O)[C@H](O)C/C(=N/OCc4ccccc4)[C@@H]3CC[C@@H]2C1=O	·	·	-2%[12.9 µM]	·	·	·
CC(C)c1ccc(C2/C(=C(/O)c3ccc(F)cc3)C(=O)C(=O)N2CCCN2CCOCC2)cc1 (stereo not given)	15%	155%	11%	0%	7	-1
COc1ccccc1OCc1ccc(C(=O)Nc2ccc(Cl)cn2)o1	2%	-3%	0%	61%	30	12*
N#Cc1c(-c2cccs2)cc(-c2cccnc2)nc1N	-27%	·	0%	0%	-8	-4
CCn1cc(C(=O)NCCN(C)CCc2ccccc2)c(=O)c2cc(S(=O)(=O)N(C)C)ccc21	3%	?	-2%	?	9	4
CN(C)c1ccc2nc3c(=O)[nH]c(=O)nc-3n(CC(O)C(O)C(O)CO)c2c1 (stereo not given)	1%	44%	-9%	4.1µM*	-1	-3
CC(CN1CCCCC1)OC(=O)c1cccc(F)c1 (stereo not given)	-9%	11%	-3%	32%	28*	18*
O=C(OCC1COc2ccccc2O1)c1c(F)cccc1F (stereo not given)	-14%	?	0%	4.1µM*	51	21*
C=CCc1cccc(/C=N/NC(=O)c2ccc3nc[nH]c3c2)c1O	-13%	?	·	?	-2	9
CCc1ccc(C(=O)C(C)CN2CCCCC2)cc1 (stereo not given)	·	1.5µM*	·	-6%	·	·
O=C(c1ccc(Cl)cc1)C1CCCN(Cc2cccc3cccnc23)C1 (stereo not given)	2%	-5%	-1%	9.3µM*	-5	0
COc1ccc(C2=[N+](C)CCn3cccc32)c(OC)c1	-2%	1µM*	3%	2.1µM*	9	-2

Screening data (PubChem)
